In the supplement of paper PMC11732987, “Enantioselective OTUD7B fragment discovery through chemoproteomics screening and high-throughput optimisation” (Communications Chemistry, 2025):

Experiments:
Assay in all cases: log2 ratio of Biotin-Ahx-Ub-VS probe labelling (fragment/DMSO); higher = less target engagement (more negative = stronger competition), active = hit call of the paper (q ≤ 0.05, log2 ratio ≤ -1)
Conditions in all cases: compound concentration: 200 uM; treatment time: 3 h
USP34 = USP34 (UniProt Q70CQ2)
USP34, sequence (Q70CQ2 whole entry, the tested form may be a part): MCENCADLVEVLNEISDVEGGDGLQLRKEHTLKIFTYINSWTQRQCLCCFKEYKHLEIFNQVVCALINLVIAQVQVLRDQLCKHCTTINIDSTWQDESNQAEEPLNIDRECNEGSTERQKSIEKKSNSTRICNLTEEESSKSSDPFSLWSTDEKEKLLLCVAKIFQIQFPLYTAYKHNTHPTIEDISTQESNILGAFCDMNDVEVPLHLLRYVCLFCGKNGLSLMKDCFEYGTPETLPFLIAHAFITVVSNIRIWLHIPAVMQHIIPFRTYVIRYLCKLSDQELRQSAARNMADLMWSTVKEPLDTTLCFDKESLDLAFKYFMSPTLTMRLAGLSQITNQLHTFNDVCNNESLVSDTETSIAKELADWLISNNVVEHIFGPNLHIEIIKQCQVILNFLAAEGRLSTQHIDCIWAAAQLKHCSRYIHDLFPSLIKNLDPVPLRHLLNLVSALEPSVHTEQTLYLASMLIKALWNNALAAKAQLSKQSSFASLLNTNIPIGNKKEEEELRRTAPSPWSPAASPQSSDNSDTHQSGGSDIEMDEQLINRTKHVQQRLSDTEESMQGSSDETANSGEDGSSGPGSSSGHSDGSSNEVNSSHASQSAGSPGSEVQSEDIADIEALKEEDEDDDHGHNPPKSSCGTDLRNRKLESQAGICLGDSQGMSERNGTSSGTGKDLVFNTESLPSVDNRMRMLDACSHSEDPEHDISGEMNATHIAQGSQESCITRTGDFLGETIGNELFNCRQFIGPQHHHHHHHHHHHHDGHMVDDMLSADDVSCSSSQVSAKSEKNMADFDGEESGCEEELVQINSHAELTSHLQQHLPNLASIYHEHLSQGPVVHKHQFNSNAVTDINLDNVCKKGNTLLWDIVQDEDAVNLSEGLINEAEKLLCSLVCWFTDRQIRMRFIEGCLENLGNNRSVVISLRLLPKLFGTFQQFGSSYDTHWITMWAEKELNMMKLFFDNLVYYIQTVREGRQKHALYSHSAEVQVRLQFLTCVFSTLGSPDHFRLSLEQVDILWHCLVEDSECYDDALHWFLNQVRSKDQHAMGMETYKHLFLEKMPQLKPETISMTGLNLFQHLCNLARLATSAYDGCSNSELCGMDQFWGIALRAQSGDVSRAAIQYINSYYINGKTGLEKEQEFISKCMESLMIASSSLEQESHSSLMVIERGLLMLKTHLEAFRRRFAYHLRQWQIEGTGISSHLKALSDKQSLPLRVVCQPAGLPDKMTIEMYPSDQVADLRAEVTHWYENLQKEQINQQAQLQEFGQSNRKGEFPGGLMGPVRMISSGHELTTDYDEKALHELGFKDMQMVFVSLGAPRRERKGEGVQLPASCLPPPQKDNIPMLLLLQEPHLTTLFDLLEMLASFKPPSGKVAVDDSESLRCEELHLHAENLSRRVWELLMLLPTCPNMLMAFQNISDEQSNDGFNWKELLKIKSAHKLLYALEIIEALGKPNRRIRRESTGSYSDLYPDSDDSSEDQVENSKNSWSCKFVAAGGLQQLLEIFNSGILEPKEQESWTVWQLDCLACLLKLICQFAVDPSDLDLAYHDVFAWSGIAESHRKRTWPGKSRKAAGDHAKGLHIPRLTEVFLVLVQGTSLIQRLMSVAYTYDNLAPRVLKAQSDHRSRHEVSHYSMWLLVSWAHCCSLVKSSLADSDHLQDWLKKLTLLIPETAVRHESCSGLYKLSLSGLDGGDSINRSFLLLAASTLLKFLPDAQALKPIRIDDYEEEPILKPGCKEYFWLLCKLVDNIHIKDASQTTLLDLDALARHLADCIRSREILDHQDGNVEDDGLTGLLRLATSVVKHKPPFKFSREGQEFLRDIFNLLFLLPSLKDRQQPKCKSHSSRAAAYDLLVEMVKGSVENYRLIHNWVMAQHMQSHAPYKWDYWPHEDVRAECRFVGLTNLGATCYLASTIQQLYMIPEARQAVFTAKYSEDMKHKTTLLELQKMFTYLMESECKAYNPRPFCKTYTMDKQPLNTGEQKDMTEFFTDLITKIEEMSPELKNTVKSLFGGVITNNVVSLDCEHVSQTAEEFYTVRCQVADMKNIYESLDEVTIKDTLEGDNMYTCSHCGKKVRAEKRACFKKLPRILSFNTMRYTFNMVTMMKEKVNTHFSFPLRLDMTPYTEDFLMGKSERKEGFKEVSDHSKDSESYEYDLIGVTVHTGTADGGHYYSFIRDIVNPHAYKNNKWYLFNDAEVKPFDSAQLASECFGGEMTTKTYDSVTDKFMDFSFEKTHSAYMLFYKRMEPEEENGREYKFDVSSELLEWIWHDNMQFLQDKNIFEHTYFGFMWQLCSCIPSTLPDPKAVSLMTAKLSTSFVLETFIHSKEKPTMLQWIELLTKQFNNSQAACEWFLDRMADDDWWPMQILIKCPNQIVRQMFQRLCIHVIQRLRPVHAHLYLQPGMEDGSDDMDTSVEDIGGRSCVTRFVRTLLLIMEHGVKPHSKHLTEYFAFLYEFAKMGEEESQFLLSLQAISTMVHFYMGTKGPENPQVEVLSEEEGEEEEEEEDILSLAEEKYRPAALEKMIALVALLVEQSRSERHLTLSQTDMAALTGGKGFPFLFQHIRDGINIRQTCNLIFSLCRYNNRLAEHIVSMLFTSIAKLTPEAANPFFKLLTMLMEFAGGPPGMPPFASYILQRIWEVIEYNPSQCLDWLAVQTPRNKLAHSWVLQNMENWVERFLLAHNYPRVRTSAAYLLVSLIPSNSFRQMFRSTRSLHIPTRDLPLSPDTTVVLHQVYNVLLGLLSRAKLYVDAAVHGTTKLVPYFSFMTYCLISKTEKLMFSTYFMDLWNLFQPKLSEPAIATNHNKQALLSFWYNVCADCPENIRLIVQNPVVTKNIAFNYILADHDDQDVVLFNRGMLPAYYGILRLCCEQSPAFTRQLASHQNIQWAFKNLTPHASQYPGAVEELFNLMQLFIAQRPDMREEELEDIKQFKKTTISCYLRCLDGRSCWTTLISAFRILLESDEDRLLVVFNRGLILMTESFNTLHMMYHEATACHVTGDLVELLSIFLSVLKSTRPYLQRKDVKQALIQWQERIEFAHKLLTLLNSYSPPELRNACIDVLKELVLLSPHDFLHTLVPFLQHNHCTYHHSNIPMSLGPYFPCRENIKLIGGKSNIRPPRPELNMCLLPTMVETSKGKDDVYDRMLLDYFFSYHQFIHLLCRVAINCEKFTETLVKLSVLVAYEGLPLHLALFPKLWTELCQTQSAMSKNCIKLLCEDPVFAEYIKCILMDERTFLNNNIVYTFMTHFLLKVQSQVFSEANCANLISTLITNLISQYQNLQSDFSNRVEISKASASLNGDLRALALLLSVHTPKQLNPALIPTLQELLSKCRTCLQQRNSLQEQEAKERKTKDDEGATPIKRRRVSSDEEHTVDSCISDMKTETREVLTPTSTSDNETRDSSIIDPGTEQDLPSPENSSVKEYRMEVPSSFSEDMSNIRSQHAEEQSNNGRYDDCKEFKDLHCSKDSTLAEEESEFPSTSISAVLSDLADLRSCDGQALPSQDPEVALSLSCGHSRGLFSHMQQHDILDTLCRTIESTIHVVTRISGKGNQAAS
Method in brief: (§1)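 The table lists average log2 ratios of fragment over vehicle, from an unpaired t-test on global-median-normalised Spectronaut label-free quantities. Proteins with ≥2 unique peptides were used. Samples were HEK293T lysate (495 µg) treated in triplicate with fragment at 200 µM or vehicle for 3 h, then with Biotin-Ahx-Ub-VS (0.5 µM final) for 1 h, with labelled DUBs NeutrAvidin-enriched and run by diaPASEF LC-MS/MS.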

USP36 = biological target: T1, USP36 (UniProt Q9P275)
T1 sequence (whole entry): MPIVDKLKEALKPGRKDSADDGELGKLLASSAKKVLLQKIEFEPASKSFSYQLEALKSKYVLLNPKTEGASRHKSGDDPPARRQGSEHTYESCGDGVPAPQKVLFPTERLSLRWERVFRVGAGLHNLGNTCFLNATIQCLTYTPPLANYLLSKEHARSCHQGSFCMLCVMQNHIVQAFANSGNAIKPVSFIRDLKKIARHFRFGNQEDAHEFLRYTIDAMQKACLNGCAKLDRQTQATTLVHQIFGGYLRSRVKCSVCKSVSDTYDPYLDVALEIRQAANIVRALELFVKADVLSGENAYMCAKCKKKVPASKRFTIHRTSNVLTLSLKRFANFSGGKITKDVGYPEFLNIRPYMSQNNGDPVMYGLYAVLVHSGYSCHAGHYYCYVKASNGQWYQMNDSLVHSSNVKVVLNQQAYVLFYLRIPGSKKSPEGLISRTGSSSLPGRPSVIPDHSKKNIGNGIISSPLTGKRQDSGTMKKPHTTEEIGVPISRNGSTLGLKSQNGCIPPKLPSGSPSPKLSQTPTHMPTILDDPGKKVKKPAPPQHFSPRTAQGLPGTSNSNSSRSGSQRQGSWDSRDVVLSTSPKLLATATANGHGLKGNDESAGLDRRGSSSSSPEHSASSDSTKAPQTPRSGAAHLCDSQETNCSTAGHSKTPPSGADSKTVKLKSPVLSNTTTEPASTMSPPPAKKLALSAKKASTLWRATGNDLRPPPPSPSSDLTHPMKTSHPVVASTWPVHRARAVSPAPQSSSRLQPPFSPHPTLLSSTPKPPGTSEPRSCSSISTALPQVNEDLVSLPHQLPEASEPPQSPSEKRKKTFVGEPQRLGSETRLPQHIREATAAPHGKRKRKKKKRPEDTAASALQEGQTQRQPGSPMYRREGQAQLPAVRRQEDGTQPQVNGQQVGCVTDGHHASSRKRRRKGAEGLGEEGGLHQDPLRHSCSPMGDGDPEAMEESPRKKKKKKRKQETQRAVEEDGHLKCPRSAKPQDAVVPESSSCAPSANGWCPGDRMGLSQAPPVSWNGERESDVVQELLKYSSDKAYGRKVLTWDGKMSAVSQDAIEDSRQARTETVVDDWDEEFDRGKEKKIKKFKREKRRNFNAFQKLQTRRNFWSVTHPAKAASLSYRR
Method in brief: as §1

USP38 = biological target: T2, USP38 (UniProt Q8NB14)
T2 sequence (whole entry): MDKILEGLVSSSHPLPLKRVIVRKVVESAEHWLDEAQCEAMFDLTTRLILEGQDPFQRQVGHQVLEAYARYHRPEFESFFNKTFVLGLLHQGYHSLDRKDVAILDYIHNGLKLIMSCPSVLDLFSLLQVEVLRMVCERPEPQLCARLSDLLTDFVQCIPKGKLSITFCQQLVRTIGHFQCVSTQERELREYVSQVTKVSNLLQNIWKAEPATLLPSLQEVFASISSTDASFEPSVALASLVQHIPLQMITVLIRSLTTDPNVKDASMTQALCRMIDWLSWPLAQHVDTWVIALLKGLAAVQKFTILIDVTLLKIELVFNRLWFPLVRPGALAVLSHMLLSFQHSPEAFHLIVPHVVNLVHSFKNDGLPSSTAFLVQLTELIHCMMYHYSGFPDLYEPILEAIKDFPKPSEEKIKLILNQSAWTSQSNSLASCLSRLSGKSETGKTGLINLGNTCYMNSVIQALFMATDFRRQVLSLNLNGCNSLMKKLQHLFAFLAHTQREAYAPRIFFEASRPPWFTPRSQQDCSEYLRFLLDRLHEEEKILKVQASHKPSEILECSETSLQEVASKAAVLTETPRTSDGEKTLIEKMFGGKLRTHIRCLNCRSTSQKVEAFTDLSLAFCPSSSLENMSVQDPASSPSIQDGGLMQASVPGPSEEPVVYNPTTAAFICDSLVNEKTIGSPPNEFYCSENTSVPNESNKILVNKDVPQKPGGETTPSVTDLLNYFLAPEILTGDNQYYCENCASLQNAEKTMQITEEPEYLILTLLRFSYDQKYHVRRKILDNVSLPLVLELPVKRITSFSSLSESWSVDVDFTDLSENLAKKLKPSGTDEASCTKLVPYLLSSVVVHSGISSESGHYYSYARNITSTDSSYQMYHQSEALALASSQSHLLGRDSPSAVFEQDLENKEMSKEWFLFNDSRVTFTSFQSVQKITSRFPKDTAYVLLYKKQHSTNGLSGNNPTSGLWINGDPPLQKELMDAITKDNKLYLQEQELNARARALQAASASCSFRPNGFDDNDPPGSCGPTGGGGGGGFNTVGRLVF
Method in brief: as §1

USP39 = biological target: T3, USP39 (UniProt Q53GS9)
T3 sequence (whole entry): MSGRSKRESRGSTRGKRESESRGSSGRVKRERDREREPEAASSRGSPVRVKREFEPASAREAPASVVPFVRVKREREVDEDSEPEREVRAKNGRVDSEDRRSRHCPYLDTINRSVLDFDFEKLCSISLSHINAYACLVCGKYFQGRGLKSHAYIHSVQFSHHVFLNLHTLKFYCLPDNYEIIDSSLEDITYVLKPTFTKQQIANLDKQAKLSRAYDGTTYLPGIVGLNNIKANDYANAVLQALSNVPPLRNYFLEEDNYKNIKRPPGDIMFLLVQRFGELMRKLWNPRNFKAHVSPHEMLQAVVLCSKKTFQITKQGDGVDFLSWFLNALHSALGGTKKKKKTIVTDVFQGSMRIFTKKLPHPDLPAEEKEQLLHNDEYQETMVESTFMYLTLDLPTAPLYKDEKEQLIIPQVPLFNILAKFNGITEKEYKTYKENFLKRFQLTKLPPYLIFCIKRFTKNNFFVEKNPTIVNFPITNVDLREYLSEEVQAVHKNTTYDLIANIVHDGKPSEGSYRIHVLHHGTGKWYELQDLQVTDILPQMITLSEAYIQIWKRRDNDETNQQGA
Method in brief: as §1

USP4 = biological target: T4, USP4 (UniProt Q13107)
T4 sequence (whole entry): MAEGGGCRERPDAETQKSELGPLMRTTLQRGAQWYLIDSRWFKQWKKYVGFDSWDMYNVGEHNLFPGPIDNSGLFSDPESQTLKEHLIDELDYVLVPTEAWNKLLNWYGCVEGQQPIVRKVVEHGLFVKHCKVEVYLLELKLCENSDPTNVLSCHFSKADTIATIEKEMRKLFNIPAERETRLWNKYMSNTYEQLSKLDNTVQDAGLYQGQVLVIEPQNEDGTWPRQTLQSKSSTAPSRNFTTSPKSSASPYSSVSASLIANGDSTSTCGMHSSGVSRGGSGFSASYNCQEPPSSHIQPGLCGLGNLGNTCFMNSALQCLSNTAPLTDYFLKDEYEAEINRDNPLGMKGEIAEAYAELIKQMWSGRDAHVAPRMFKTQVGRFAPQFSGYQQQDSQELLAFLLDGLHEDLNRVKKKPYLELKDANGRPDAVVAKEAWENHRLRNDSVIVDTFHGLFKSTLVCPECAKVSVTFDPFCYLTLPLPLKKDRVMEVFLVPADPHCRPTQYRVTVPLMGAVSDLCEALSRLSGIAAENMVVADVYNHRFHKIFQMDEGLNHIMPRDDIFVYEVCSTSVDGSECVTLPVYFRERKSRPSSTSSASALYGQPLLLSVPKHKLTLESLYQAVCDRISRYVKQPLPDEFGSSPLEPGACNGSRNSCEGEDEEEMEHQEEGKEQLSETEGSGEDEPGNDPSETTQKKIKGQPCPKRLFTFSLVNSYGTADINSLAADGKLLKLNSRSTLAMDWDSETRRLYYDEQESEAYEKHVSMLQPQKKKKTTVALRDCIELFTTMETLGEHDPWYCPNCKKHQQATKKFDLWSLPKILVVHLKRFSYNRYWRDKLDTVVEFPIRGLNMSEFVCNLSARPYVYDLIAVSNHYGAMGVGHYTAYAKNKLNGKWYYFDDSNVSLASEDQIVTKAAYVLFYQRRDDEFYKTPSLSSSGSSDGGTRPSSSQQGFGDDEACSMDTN
Method in brief: as §1

Measured: log2 ratio of Biotin-Ahx-Ub-VS probe labelling

O=C(CCl)N1CCC(O)(Cc2ccc(F)cc2)C1 (stereo not given)
inactive: USP34 -0.0775 | USP36 0.229 | USP38 0.29 | USP39 0.427 | USP4 -0.138
